D3 ag: activates the human D3 dopamine receptor. P35462. D3R DiscoveRx beta-arrestin cells, luminescence, 90 min. max activation, %. 410,000 compounds, 0.58% hits; in the data active means max activation above about 30%; further: 0% is about no effect
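Agonist mode: compounds and dopamine controls were applied to plated cells for 90 min at 37 degrees C after an overnight attachment at 1500 cells/well. Luminescent read-out followed 30 - 60 minutes at room temperature with DiscoveRx detection reagent.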
D1 ag: human D1 receptor agonism; P21728; HEK293 T-REx D1 cells, calcium flux, agonist mode; activation, % at 2 µM; 360,000 compounds, 1% hits; AID 504660; in the data active means activation above about 30%; further: 0% is about no effect
Target sequence (P21728 whole entry, looked up): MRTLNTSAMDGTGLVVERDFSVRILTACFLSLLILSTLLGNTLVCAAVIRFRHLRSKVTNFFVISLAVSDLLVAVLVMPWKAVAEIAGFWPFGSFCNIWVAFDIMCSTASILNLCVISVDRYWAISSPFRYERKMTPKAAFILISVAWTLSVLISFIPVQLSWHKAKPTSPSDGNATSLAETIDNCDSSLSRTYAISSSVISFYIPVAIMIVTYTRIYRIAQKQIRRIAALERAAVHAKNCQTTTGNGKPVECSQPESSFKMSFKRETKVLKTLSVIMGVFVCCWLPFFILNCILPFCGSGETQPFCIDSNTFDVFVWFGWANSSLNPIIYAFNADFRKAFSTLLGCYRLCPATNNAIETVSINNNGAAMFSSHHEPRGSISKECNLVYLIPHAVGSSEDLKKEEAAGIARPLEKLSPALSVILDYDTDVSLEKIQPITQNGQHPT
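Inducible HEK293 T-REx D1 cells, force-coupled to calcium signalling, were plated at 4000 cells/well with tetracycline and held overnight at 30 C. After no-wash calcium dye loading, compound-evoked calcium rise over 180 s flagged agonists.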
DRD3 antagonist: D3 dopamine receptor (human) antagonism; D3R cells, DiscoveRx beta-arrestin luminescence, antagonist mode; active compounds read low; 360,000 compounds, 2.5% hits; max response, negative = inhibition, %; AID 652054; in the data active means max response below about -50%; inconclusive means no clear call, values can overlap the other calls; further: on the % scale 0 is the no-effect control and ±100 the full control effect
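Cells expressing the human receptor were seeded at 1500 cells/well, incubated overnight at 37 degrees C in 5% CO2, then exposed to library compounds with dopamine controls for 90 minutes at 37 degrees C before luminescent detection.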
ERG Ets-DNA blk: blocks human ERG Ets domain binding to DNA | fluorescence polarization, His-ERG Ets domain / labelled DNA | 370,000 compounds, 0.028% hits | P11308 | Potency, µM (top dose mostly 76.9 µM), inactives show top-dose FP activity, negative = inhibition, most hits filed as inhibitors; active means well fitted inhibition curve with a large enough effect in the polarisation, with a control signal flat; inconclusive means small, poorly fitted or top-dose-only effect, or effect the other way, or a change in a side signal; inactive means no such curve, though single readings can be large or run the other way; the % refers to the polarisation;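 further: polarization taken with two DNA probes labelled with fluorescein and Texas red; potency means the concentration at half of the fitted maximal effect; % of control where 0% means no effect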
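His-tagged ERG Ets domain (1 uM in the protein solution; 300mM KCl, 50mM Tris-HCl, 1mM EDTA, 1mM DTT, pH 7.5) received compound, then a probe mix of 5 nM fluorescein-DNA and 100nM Texas-615-DNA. Fluorescence polarization was read for both dyes.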
D1 antag: human D1 dopamine receptor antagonism. P21728. HEK293 TREx D1 cells, calcium flux, dopamine EC80; active compounds read low. activity change, negative = inhibition, % at 10 µM. 360,000 compounds, 3.2% hits. AID 504652; in the data active means activity change below about -30%; further: on the % scale 0 is the no-effect control and ±100 the full control effect
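Antagonism measured as reduced calcium response to an EC80 dopamine addition following 180 s compound pre-read; cells were inducible HEK293 Trex D1 plated overnight at 30 C, read kinetically at 1 cycle/sec.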
D1 PAM: human D1 dopamine receptor positive modulation | potentiation, % at 10 µM | HEK293 TREx D1 cells, calcium flux, dopamine EC20 potentiation | AID 504651 | P21728 | 360,000 compounds, 0.036% hits; in the data active means potentiation above about 30%; further: 0% is about no effect
The depositor's hits bear a star; ? = inconclusive; nt = no result shown. Hits are enriched below; roughly 6.1% of the tested compounds scored in any of these assays.

SMILES	D3 ag	D1 ag	DRD3 antagonist	ERG Ets-DNA blk	D1 antag	D1 PAM
CCOC(=O)c1c(C)n(-c2ccc(C)cc2)c2ccc(O)c(CN(C)C)c12	5.5	33.9*	5.6	-10.5%	-23.5	-11.2
COc1cccc(CNC(=O)c2ccc3c(c2)c(C)c(C)n3Cc2ccccc2)c1	0.6	1.6	nt	0.5%	-32.6*	-7.1
CCOC(=O)c1c(C)sc(-c2c(-c3ccccc3)[nH]c3[nH]c(=O)[nH]c(=O)c23)c1O	-16.4	39.5*	nt	4.6%	-2.1	-0.1
COc1cc(C2NC(=O)NC(C)=C2C(=O)OCC2CCCO2)cc(OC)c1OC (stereo not drawn)	-3.2	0.6	3.1	-4.1%	-17.9	-4.5
Brc1ccc(CNCc2cccs2)cc1	-20.2	1.8	-0.9	-5.0%	-1.4	-1.9
COc1cc(/C=C2/C(=N)N3C(=NC2=O)SN=C3S(C)(=O)=O)ccc1OC(=O)c1ccco1	-2.9	3.8	-7.7	4.7%	6.7	2.7
CCN1CCN(Cc2c(O)ccc3c2O/C(=C\C=C\c2ccccc2OC)C3=O)CC1	-10.0	112.5*	?	0.0%	3.0	0.8
Cc1ccc(NC(=S)NC2CCCCC2)cc1S(=O)(=O)N(C)C	3.0	27.9	25.3	1.3%	-34.2*	-7.8
COc1cc2c(=O)n(CCC(=O)NCC3CCCO3)c(=O)n(CC(=O)Nc3ccc(C)cc3C)c2cc1OC (stereo not drawn)	1.9	0.9	2.7	14.6%	3.7	1.1
N#C/C(=C\c1c[nH]c2ccccc12)C(=O)Nc1ncc(Cc2ccc(Cl)cc2Cl)s1	1.1	34.7*	?	-0.7%	5.2	-6.3
CCN(Cc1ccccc1)S(=O)(=O)c1c[nH]c(C(=O)OC)c1	-1.5	5.6	11.5	-4.4%	-0.7	-4.2
Cc1cc(C)cc(NC(=O)C2CCN(S(=O)(=O)c3c(C)n[nH]c3C)CC2)c1	9.7	-0.1	20.1	2.9%	-76.6*	-18.3
COc1cc(/C=C2/C(=N)N3N=C(C(C)C)SC3=NC2=O)ccc1OS(=O)(=O)c1ccccc1	-2.6	1.4	0.5	11.5%	-30.7*	-2.0
COc1ccc(CNC(=O)c2sccc2-c2ccccc2)cc1OC	10.9	5.5	11.2	3.7%	-4.1	-9.8
CCc1sc(C(=O)NCCc2ccc(S(N)(=O)=O)cc2)cc1Br	-2.3	-0.7	-8.6	24.7%	-30.3*	-2.3
COc1ccc2c(CN3CCCC3)cc(=O)oc2c1	-9.7	nt	5.0	nt	nt	nt
Cc1ccc2[nH]c(CSc3nnc(NC(=O)c4ccccc4F)s3)cc(=O)c2c1	-7.9	0.8	nt	-0.8%	-32.0*	-0.2
c1ccc(-c2ccc(CN3CCSCC3)cc2)cc1	-12.7	7.8	-11.5	6.2%	13.2	0.7
O=C(CCN1CCN(S(=O)(=O)c2ccc(Cl)cc2)CC1)Nc1ccc(F)cc1	0.0	5.4	-19.1	12.7%	-5.5	0.4
COc1ccccc1NC(=O)C(=O)/C=C(\O)c1ccccc1	21.2	2.3	-8.2	-6.6%	8.2	-2.6
COc1cc(Cl)c(NS(=O)(=O)c2ccc(-c3coc(C)n3)cc2)c(OC)c1	2.0	15.5	nt	2.6%	-28.4	-6.0
CC1N(C)c2cccc3cccc(c23)N1C	2.3	0.1	2.2	1.6%	-41.3*	-6.3
O=C(COc1ccc(/C=N/NC(=O)c2ccccc2O)cc1)Nc1ccc([N+](=O)[O-])cc1	40.8*	1.6	10.2	-1.0%	-25.4	-4.5
CCOC(=O)N1CCN(c2ccc(C(C)=O)cc2F)CC1	-1.5	0.9	32.6	0.5%	-12.0	-10.6
CCCC1=[N+](CC(=O)c2ccccc2)CCn2cccc21	-3.0	3.9	18.2	5.2%	8.9	-4.7
SMILES	D3 ag	D1 ag	DRD3 antagonist	ERG Ets-DNA blk	D1 antag	D1 PAM
CCOC(=O)C(C)Sc1ccc2nnc(-c3ccc(F)cc3)n2n1 (stereo not drawn)	35.1*	0.3	15.1	0.6%	-2.8	2.4
O=C1Nc2ccccc2C12OCCCO2	4.1	3.3	7.4	1.2%	-43.7*	-3.0
Cc1ccc(NC(=O)CNCC2CCCCC2)cc1S(=O)(=O)N(C)C	-21.6	5.4	-24.9	7.4%	-7.7	-4.0
CCOc1ccc(NC(=O)C(=S)NC2CCCCC2)cc1	0.6	4.0	6.6	-2.0%	-7.0	-5.0
Cc1sc(-c2ccncc2)nc1OC(=O)c1cc(Cl)cc(Cl)c1	-0.3	2.1	-8.3	3.7%	5.1	7.6
CCC(C)NC(=O)Cn1c(=O)n(-c2ccc(C)cc2)c(=O)c2ccccc21 (stereo not drawn)	3.9	-1.7	nt	2.4%	3.4	-0.1
Cc1cc(C(=O)N2CCCC(C(=O)c3cccc(C(F)(F)F)c3)C2)n[nH]1 (stereo not drawn)	5.2	12.7	3.0	9.2%	-20.2	-7.7
COc1ccc(-n2cnnc2SCC(=O)Nc2cc(C(C)(C)C)nn2-c2ccccc2)cc1	9.5	-1.1	-55.7*	0.4%	6.7	-2.6
CCC(Sc1nc2n[nH]c(C)c2c(=N)n1-c1cccc(Cl)c1C)C(=O)N(CC)CC (stereo not drawn)	2.3	0.8	26.0	-1.7%	-40.9*	4.9
O=C(c1cc(-c2cccc(Cl)c2)on1)N1CCc2ccccc2C1	-1.0	0.3	-1.5	13.2%	-5.8	1.6
CN(C)C(=O)CSc1nnc(CCCCCNC(=O)OC(C)(C)C)o1	-1.2	4.4	-6.2	-5.8%	-9.1	-1.6
O=C(Oc1ccc2c(c1)O/C(=C\c1ccncc1)C2=O)c1cccs1	-1.1	36.6*	?	-2.2%	-9.7	-4.0
CCOC(=O)C1(C)C=C(Nc2ccc(C)cc2)C(=O)N1c1ccc(C)cc1 (stereo not drawn)	4.1	1.2	3.7	7.3%	-0.2	-3.1
COc1ccccc1CNC(=O)CSc1ncc2c(n1)-c1ccc(Cl)cc1N(Cc1ccccc1)S2(=O)=O	-4.6	0.3	nt	-0.8%	1.0	-1.7
Nc1ccn(CC(=O)N[C@H](CO)Cc2c[nH]c3ccccc23)c(=O)n1	4.7	1.3	-19.1	-7.3%	-34.0*	-3.9
CCN1C2=C(C(=O)CCC2)C(c2ccc(O)c(Br)c2)C2=C1CCCC2=O	0.7	1.1	-1.5	-4.0%	-16.7	-8.8
O=C(NC(=S)N1CCN(C/C=C/c2ccccc2)CC1)c1ccc(F)cc1	-32.3	7.2	?	11.2%	-15.7	-3.1
CCC(=O)c1ccc(N2CCN(C(=O)c3ccccc3F)CC2)c(F)c1	8.9	37.8*	4.6	-2.9%	9.6	-6.7
O=c1[nH]c2ccccc2nc1/C=C(\O)C1CC1	-18.8	0.5	-18.1	1.3%	9.8	7.7
O=C(O)C1CCN(c2ccc(S(=O)(=O)N3CCOCC3)cc2[N+](=O)[O-])CC1	-1.8	4.3	-14.2	-0.5%	-23.8	-4.2
Oc1ccc(/C=N/N(c2ccccc2)c2ccccc2)cc1O	10.8	2.4	-2.2	-11.9%	-38.3*	1.0

Compound activity as filed in PubChem BioAssay.
